An excerpt weighted towards active compounds, which were near 2.8% of everything screened.
MITF TRPM1 inh = inhibitors of MITF-dependent TRPM1 promoter reporter, primary screen, cell-based, SK-MEL-5, single point, luciferase; SK-MEL-5 TRPM1 promoter luciferase, 24 h; inhibition, % at 12.5 µM; actives 0.83% (n = 330,000);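 active = mean inhibition across replicates of 60% or more, whatever share of single replicates reaches that level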
KKLEB cytotox = cytotoxicity in KKLEB CF airway cells, primary screen, cytotoxicity control for CF NF-kB inhibitor project, cell-based, uHTS, fluorescence assay plates; KKLEB CF airway cells viability, ATPlite luminescence, overnight; stronger effect = lower value; cells stimulated with P. aeruginosa culture filtrate; activity change (cytotoxicity), % at 5 µM; actives 0.36% (n = 360,000);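 active = corrected activity change at or below -50% at 5 µM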
Shn3 inh set2 = reduction of Shn3 3'UTR firefly luciferase signal, primary screen, Schnurri-3 inhibitor project, cell-based, Clone20 osteoblasts, set 2; inhibition, % at 12.5 µM; Clone20 osteoblast Shn3 3'UTR firefly luciferase, 24 h; actives 0.52% (n = 360,000); AID 588674, 2011;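 active = mean inhibition of at least 75% with every replicate also reaching 75%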;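 also: 0% = median of neutral control wells and 100% = pilot-screen positive control compound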
CF NFkB inh = inhibitors of PAF-induced NF-kB signaling, primary screen, cell-based, GFP fluorescence, uHTS; KKLEB NF-kB-GFP reporter, GFP fluorescence overnight; inhibition, % at 5 µM; actives 0.86% (n = 360,000); AID 588850, 2011;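 active = at least 50% inhibition at 5 µM, scaled per plate between neutral and stimulator controls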;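 also: PAF is a Pseudomonas aeruginosa culture filtrate used as stimulus; plate controls were PAF-stimulated DMSO wells for no effect and unstimulated DMSO wells for full effect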
Peg3 promoter = Peg3 promoter-driven luciferase inhibitors, primary screen, cell-based, HeLa, luciferase luminescence; AID 588405, 2011; HeLa PEG-Prom luciferase reporter, overnight; inhibition, % at 20 µM; actives 1.7% (n = 360,000);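 active = inhibition of at least 50% at 20 µM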
HIF-2a inh = HIF-2a reporter inhibitors, primary screen, luminescence, 786-0 RCC cells; 786-0 RCC cells HIF-2a reporter, luciferase luminescence, overnight; inhibition, % at 18.8 µM; actives 0.72% (n = 360,000); AID 624352, 2012;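 active = inhibition of the luminescence signal of 40% or more relative to plate controls, in a single-dose primary screen at 18.75 µM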
Mdm2-MdmX confirm = retested Mdm2-MdmX interaction blockers, confirmation, cell-based, luminescence, single concentration, set 2 | shares compounds with HIF-2a inh | SaOS-2 split-luciferase Mdm2/MdmX complementation | inhibition, % at 8 µM | actives 99% (n = 740) | AID 504601, 2011;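 active = mean inhibition of the luminescence signal across two replicates at or above 26 percent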
Target sequence (O15151 whole entry, looked up): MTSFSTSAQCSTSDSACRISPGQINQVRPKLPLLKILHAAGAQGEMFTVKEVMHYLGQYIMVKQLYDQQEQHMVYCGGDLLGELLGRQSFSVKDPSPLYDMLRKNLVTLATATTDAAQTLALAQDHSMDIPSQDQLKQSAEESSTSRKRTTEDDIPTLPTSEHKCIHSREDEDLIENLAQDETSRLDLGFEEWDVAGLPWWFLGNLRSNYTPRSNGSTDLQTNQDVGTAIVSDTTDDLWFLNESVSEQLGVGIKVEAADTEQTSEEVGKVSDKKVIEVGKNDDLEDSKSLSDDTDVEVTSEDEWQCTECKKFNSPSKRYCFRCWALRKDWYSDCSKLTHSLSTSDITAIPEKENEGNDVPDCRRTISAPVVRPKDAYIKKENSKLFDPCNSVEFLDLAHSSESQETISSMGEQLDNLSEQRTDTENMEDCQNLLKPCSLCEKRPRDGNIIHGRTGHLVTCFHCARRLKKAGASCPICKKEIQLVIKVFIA
Target sequence (Q00987 whole entry, looked up): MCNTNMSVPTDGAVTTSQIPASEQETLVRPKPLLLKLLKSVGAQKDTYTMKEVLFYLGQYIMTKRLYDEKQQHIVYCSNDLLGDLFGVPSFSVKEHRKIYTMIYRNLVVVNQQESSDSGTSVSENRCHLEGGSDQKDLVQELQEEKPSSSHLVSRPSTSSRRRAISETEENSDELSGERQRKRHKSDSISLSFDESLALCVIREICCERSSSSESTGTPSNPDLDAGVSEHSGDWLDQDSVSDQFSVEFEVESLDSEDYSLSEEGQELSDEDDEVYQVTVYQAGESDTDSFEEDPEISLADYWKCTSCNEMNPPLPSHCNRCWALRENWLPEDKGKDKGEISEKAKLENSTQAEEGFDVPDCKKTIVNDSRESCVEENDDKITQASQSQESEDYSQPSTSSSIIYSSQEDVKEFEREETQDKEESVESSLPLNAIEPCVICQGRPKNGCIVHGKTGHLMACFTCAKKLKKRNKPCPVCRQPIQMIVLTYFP
HIF-2a conf = HIF-2a reporter inhibitor retest, confirmation, luminescence, 786-0 RCC cells. shares compounds with HIF-2a inh. HIF-2a luciferase reporter luminescence, overnight. inhibition, % at 18.8 µM. actives 56% (n = 1,800). AID 651580, 2012;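 active = mean inhibition across four replicates of at least 40 percent at the single tested concentration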
HIF-1a cs = HIF-1a luciferase reporter signal reduction – MiaPaCa-2 cells, single concentration, counter-screen for HIF-2a inhibitor project, confirmation. shares compounds with HIF-2a inh. MiaPaCa-2 HIF-1a luciferase reporter, desferoxamine, overnight. inhibition, % at 18.8 µM. actives 72% (n = 1,800). AID 651589, 2012;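 active = mean inhibition of the reporter signal across four replicates at the single tested dose of 50% or more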
Numbers without * were called inactive; ? = inconclusive; · = no result shown.

SMILES	MITF TRPM1 inh	KKLEB cytotox	Shn3 inh set2	CF NFkB inh	Peg3 promoter	HIF-2a inh	HIF-2a conf	HIF-1a cs	others
CC(C)(C)C(=O)/C(=C/c1ccc(Cl)cc1)n1cncn1	94.1*	-23.1	?	48.0	104.8*	92.9*	88.4*	98.1*
CCCCOc1ccc(C(=O)C(CN2CCOCC2)c2ccccc2)cc1 (stereo not given)	33.0	-37.7	-13.4	-18.1	96.5*	86.9*	25.4	104.8*
CC(NC(=O)CCc1nnc(CCCc2ccccc2)o1)c1ccccc1 (stereo not given)	-4.1	2.1	-60.5	3.4	-155.7	-212.5	·	·
COc1cc2c(cc1OC)C(C1C(=O)CC(C)(C)CC1=O)N(C(=O)CCl)CC2 (stereo not given)	-0.5	-0.9	1.5	-17.6	-5.2	2.8	·	·
O=S(=O)(c1cnc(Cl)c(Cl)c1)N1CCc2ccccc21	15.4	3.4	9.1	-30.2	42.0	21.8	·	·
CC(=O)c1ccc(-c2ccc(C(=O)Nc3nc(-c4ccccn4)cs3)o2)cc1	4.4	2.1	36.9	-12.7	75.7*	-69.5	·	·	Mdm2-MdmX confirm=99.2*
CC(C)c1ccc(NC(=O)CN2C(=O)NC3(CCCC3)C2=O)cc1	-13.0	-6.4	-4.8	0.5	-22.5	-18.8	·	·
COc1cc(-c2cc(C(=O)NCc3ccco3)c3ccccc3n2)cc(OC)c1OC	2.9	-4.8	13.0	-20.6	29.0	5.3	·	·
N=c1c2c(-c3ccccc3)c(-c3ccccc3)n(Cc3ccco3)c2ncn1CCCN1CCOCC1	2.9	0.2	20.3	21.5	99.1*	6.8	·	·	Mdm2-MdmX confirm=102.0*
COc1ccc(C=NNC(=S)Nc2ccc(F)cc2)cc1OC	13.6	1.2	8.4	-16.6	7.2	48.2*	5.7	37.6
CCN(CC)CCN1C(=O)/C(=C\c2ccc(Cl)c([N+](=O)[O-])c2)SC1=Nc1ccc(OC)cc1	93.6*	-82.2*	96.4*	98.6*	101.7*	96.4*	53.6*	104.1*
Cc1cc(C(=O)Nc2ccccc2)c(C)o1	-1.2	-9.3	-1.6	-2.0	-81.5	-96.3	·	·
CCOC(=O)/C(=C\c1ccccc1)C(=O)c1cc(C(C)=O)c(Nc2ccccc2)s1	55.9	-34.0	97.9*	23.3	103.8*	95.4*	88.1*	107.3*
Cc1cc(Br)cc(Cl)c1OC(=O)c1ccncc1	7.5	6.3	4.3	-10.8	-1.8	9.8	·	·
CCNC(=O)C1CCCN(C(=O)c2cc(C)oc2C)CC1 (stereo not given)	·	-5.1	-1.0	-5.2	-10.8	9.7	·	·
CC1CN(c2ccc(NC(=O)c3ccco3)cc2C(=O)O)CC(C)O1 (stereo not given)	-5.1	-9.3	-8.8	6.1	5.1	9.3	·	·
C#CCn1c(S(=O)(=O)Cc2ccc(F)cc2)nc(-c2ccccc2)c1-c1ccccc1	-16.8	2.7	21.3	8.8	11.0	-5.6	·	·	Mdm2-MdmX confirm=101.2*
CN(C)c1ccc(CNC(=O)C2(C)Cc3c(-c4ccc5c(c4)OCO5)ccnc3O2)cc1 (stereo not given)	·	-15.7	3.4	26.5	10.9	8.1	·	·
COc1ccc2nc(-c3ccc(N)cc3)[nH]c2c1	32.2	6.5	23.2	-22.2	-116.8	69.6*	79.9*	17.0
COC(=O)c1cccc(NC(=O)NC(=O)c2ccccc2Cl)c1	58.8	-25.4	22.9	-5.1	-1.0	57.2*	64.2*	-67.9
CC(=O)Nc1ccc(NC2=C(Cl)C(=O)c3ccccc3C2=O)cc1	·	·	·	·	·	·	·	·	Mdm2-MdmX confirm=103.2*
OC(c1ccccc1)(c1ccccc1)C1CCN(CCCOc2cccc(OC(F)(F)F)c2)CC1	·	·	·	·	·	11.5	·	·
CCCCn1c(NC(=O)c2ccccc2)nc2ccccc21	7.4	3.9	-6.6	7.2	-10.4	-45.5	·	·
Cc1nc2cc(-c3ccc(Cl)cc3)nn2c(C)c1CCC(=O)NCc1ccco1	39.9	-3.7	59.1	-8.0	-53.6	80.5*	87.3*	48.0
CC(=O)N(C(C)=O)c1ccc(Oc2ccc(Oc3ccc(N(C(C)=O)C(C)=O)cc3)cc2)cc1	·	18.2	-17.4	40.5	-84.3	68.3*	87.2*	49.7
SMILES	MITF TRPM1 inh	KKLEB cytotox	Shn3 inh set2	CF NFkB inh	Peg3 promoter	HIF-2a inh	HIF-2a conf	HIF-1a cs	others
COc1cccc(NC(=O)CSc2nc3c([nH]c4ccccc43)c(=O)n2C)c1	30.9	-16.6	14.6	2.3	58.9*	51.4*	0.0	25.7
CCOC(=O)/C(=C\c1cccnc1)C(=O)c1cc(C(C)=O)c(Nc2ccccc2)s1	98.2*	3.0	97.7*	94.6*	119.3*	95.5*	·	·	Mdm2-MdmX confirm=103.0*
COc1cc(C=CC(=O)c2cc(OC)c(OC)c(OC)c2)cc(OC)c1OC	67.5*	7.0	61.9	24.0	71.4*	59.0*	89.3*	104.7*
O=c1cnn(Cc2ccc(F)cc2)c2ccccc12	-5.3	-4.7	5.9	5.7	3.1	15.6	·	·
COc1ccc(-c2cc(-c3ccccc3)c(C#N)c(S(C)=O)n2)cc1 (stereo not given)	69.6*	-27.6	1.7	12.7	113.7*	75.5*	31.2	97.5*
COc1ccc(S(=O)(=O)N2CCSCC2)cc1C(N)=O	-2.1	-2.2	-1.0	-0.4	2.3	25.2	·	·
COc1cc(C2CC(c3cccs3)=NN2C(=O)CCl)ccc1OC(F)F (stereo not given)	64.8*	-88.4*	56.8	104.2*	109.0*	38.5	·	·	Mdm2-MdmX confirm=103.0*
FC(F)(F)c1cc(CCN2C(=S)NC[C@@H]2Cc2ccccc2)cc(C(F)(F)F)c1	-1.1	-37.6	-6.4	15.1	0.2	-0.6	·	·
NC(=O)c1ccc(Cl)c2ccccc12	1.3	-8.3	-21.6	14.4	-16.6	58.2*	4.3	27.9
O=C(/C=C/c1ccccc1Cl)c1cccnc1	-3.4	6.8	2.8	-1.5	15.8	17.1	·	·
CCOc1ccc(N2C(=O)CC(Sc3nc4ccc(OCC)cc4s3)C2=O)cc1 (stereo not given)	-47.0	-16.0	6.2	-10.5	-9.7	-106.5	·	·
c1coc(-c2ccc3nncn3c2)c1	·	15.3	9.8	-10.4	-10.3	7.6	·	·
